According to the supplement of paper PMC7411054:

Columns and labels:
Conditions in all cases: treatment time: 24 h
A549-ACTB-RAB5A [1] = test: lowest phenotypically active concentration; higher = less potent
How it was run: (§1)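 The reporter lines, fifteen in total and built by gene editing in A549, HepG2 and WPMY1 cells, used BFP for segmentation alongside GFP and RFP/FusionRed markers. Each was treated at 0.3, 1, 3 or 9 µM for 24 h in four wells and then imaged live, with live-cell features normalised to solvent control wells. Deviation meant ≥3 of 4 wells beyond the 95th percentile of control Euclidean distances; reproducibility meant a median replicate Pearson correlation above the 95th percentile of non-replicates. Only conditions meeting both were scored as phenotypically active.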

A549-GM130-SQSTM1 [2] = test: as above
How it was run: as §1

A549-TUBA1B-RELA [3] = test: as above
How it was run: as §1

HepG2-ACTB-RAB5A [4] = test: as above
How it was run: as §1

A549-ACTB-RAB5A [5] = test: phenotypically active (imaging signature differs from DMSO and reproducible) at any of 0.3-9 uM (binary (1 = active, 0 = inactive)); higher = active
How it was run: as §1

A549-CANX-COX4 = test: as above
How it was run: as §1

A549-GM130-SQSTM1 [6] = test: as above
How it was run: as §1

A549-TP53BP1-CLTA = test: as above
How it was run: as §1

A549-TUBA1B-RELA [7] = test: as above
How it was run: as §1

HepG2-ACTB-RAB5A [8] = test: as above
How it was run: as §1

HepG2-CANX-COX4 = test: as above
How it was run: as §1

HepG2-GM130-SQSTM1 = test: as above
How it was run: as §1

HepG2-TP53BP1-CLTA = test: as above
How it was run: as §1

HepG2-TUBA1B-RELA = test: as above
How it was run: as §1

WPMY1-ACTB-RAB5A = test: as above
How it was run: as §1

WPMY1-CANX-COX4 [9] = test: as above
How it was run: as §1

WPMY1-GM130-SQSTM1 = test: as above
How it was run: as §1

WPMY1-TP53BP1-CLTA = test: as above
How it was run: as §1

WPMY1-TUBA1B-RELA = test: as above
How it was run: as §1

WPMY1-CANX-COX4 [10] = test: lowest phenotypically active concentration; higher = less potent
How it was run: as §1

Nc1ncnc(Nc2ccc(OCc3ccccc3)c(Cl)c2)c1/C=N/OCCN1CCOCC1
3 µM: lowest phenotypically active concentration (A549-ACTB-RAB5A [1]) | lowest phenotypically active concentration (A549-GM130-SQSTM1 [2])
inactive: phenotypically active (HepG2-CANX-COX4) 0 | phenotypically active (WPMY1-ACTB-RAB5A) 0 | phenotypically active (WPMY1-CANX-COX4 [9]) 0 | phenotypically active (WPMY1-GM130-SQSTM1) 0 | phenotypically active (WPMY1-TP53BP1-CLTA) 0 | phenotypically active (WPMY1-TUBA1B-RELA) 0
1 µM: lowest phenotypically active concentration (A549-TUBA1B-RELA [3])
9 µM: lowest phenotypically active concentration (HepG2-ACTB-RAB5A [4])
active: phenotypically active (A549-ACTB-RAB5A [5]) 1 | phenotypically active (A549-CANX-COX4) 1 | phenotypically active (A549-GM130-SQSTM1 [6]) 1 | phenotypically active (A549-TP53BP1-CLTA) 1 | phenotypically active (A549-TUBA1B-RELA [7]) 1 | phenotypically active (HepG2-ACTB-RAB5A [8]) 1 | phenotypically active (HepG2-GM130-SQSTM1) 1 | phenotypically active (HepG2-TP53BP1-CLTA) 1 | phenotypically active (HepG2-TUBA1B-RELA) 1

COC(=O)Nc1nc2ccc(C(=O)c3cccs3)cc2[nH]1 [Nocodazole]
active: phenotypically active (A549-ACTB-RAB5A [5]) 1 | phenotypically active (A549-CANX-COX4) 1 | phenotypically active (A549-GM130-SQSTM1 [6]) 1 | phenotypically active (A549-TP53BP1-CLTA) 1 | phenotypically active (A549-TUBA1B-RELA [7]) 1 | phenotypically active (HepG2-ACTB-RAB5A [8]) 1 | phenotypically active (HepG2-CANX-COX4) 1 | phenotypically active (HepG2-GM130-SQSTM1) 1 | phenotypically active (HepG2-TP53BP1-CLTA) 1 | phenotypically active (HepG2-TUBA1B-RELA) 1 | phenotypically active (WPMY1-ACTB-RAB5A) 1 | phenotypically active (WPMY1-CANX-COX4 [9]) 1 | phenotypically active (WPMY1-GM130-SQSTM1) 1 | phenotypically active (WPMY1-TP53BP1-CLTA) 1 | phenotypically active (WPMY1-TUBA1B-RELA) 1
≤ 0.3 µM: lowest phenotypically active concentration (A549-ACTB-RAB5A [1]) | lowest phenotypically active concentration (A549-GM130-SQSTM1 [2]) | lowest phenotypically active concentration (A549-TUBA1B-RELA [3]) | lowest phenotypically active concentration (HepG2-ACTB-RAB5A [4]) | lowest phenotypically active concentration (WPMY1-CANX-COX4 [10])

O=C1c2ccccc2-c2nc3nonc3nc21
9 µM: lowest phenotypically active concentration (WPMY1-CANX-COX4 [10])
inactive: phenotypically active (WPMY1-GM130-SQSTM1) 0 | phenotypically active (WPMY1-TP53BP1-CLTA) 0
3 µM: lowest phenotypically active concentration (A549-ACTB-RAB5A [1]) | lowest phenotypically active concentration (A549-GM130-SQSTM1 [2]) | lowest phenotypically active concentration (A549-TUBA1B-RELA [3]) | lowest phenotypically active concentration (HepG2-ACTB-RAB5A [4])
active: phenotypically active (A549-ACTB-RAB5A [5]) 1 | phenotypically active (A549-CANX-COX4) 1 | phenotypically active (A549-GM130-SQSTM1 [6]) 1 | phenotypically active (A549-TP53BP1-CLTA) 1 | phenotypically active (A549-TUBA1B-RELA [7]) 1 | phenotypically active (HepG2-ACTB-RAB5A [8]) 1 | phenotypically active (HepG2-CANX-COX4) 1 | phenotypically active (HepG2-GM130-SQSTM1) 1 | phenotypically active (HepG2-TP53BP1-CLTA) 1 | phenotypically active (HepG2-TUBA1B-RELA) 1 | phenotypically active (WPMY1-ACTB-RAB5A) 1 | phenotypically active (WPMY1-CANX-COX4 [9]) 1 | phenotypically active (WPMY1-TUBA1B-RELA) 1

CNC(=O)c1cc(Oc2ccc(NC(=O)Nc3ccc(Cl)c(C(F)(F)F)c3)cc2)ccn1 [sorafenib]
3 µM: lowest phenotypically active concentration (A549-ACTB-RAB5A [1]) | lowest phenotypically active concentration (WPMY1-CANX-COX4 [10])
inactive: phenotypically active (WPMY1-TP53BP1-CLTA) 0
9 µM: lowest phenotypically active concentration (A549-GM130-SQSTM1 [2]) | lowest phenotypically active concentration (A549-TUBA1B-RELA [3]) | lowest phenotypically active concentration (HepG2-ACTB-RAB5A [4])
active: phenotypically active (A549-ACTB-RAB5A [5]) 1 | phenotypically active (A549-CANX-COX4) 1 | phenotypically active (A549-GM130-SQSTM1 [6]) 1 | phenotypically active (A549-TP53BP1-CLTA) 1 | phenotypically active (A549-TUBA1B-RELA [7]) 1 | phenotypically active (HepG2-ACTB-RAB5A [8]) 1 | phenotypically active (HepG2-CANX-COX4) 1 | phenotypically active (HepG2-GM130-SQSTM1) 1 | phenotypically active (HepG2-TP53BP1-CLTA) 1 | phenotypically active (HepG2-TUBA1B-RELA) 1 | phenotypically active (WPMY1-ACTB-RAB5A) 1 | phenotypically active (WPMY1-CANX-COX4 [9]) 1 | phenotypically active (WPMY1-GM130-SQSTM1) 1 | phenotypically active (WPMY1-TUBA1B-RELA) 1

CC[C@]12CCCN3CCc4c(n(c5ccccc45)C(=O)C1)[C@@H]32 [Eburnamonine (-)]
9 µM: lowest phenotypically active concentration (A549-ACTB-RAB5A [1]) | lowest phenotypically active concentration (A549-GM130-SQSTM1 [2]) | lowest phenotypically active concentration (A549-TUBA1B-RELA [3]) | lowest phenotypically active concentration (HepG2-ACTB-RAB5A [4]) | lowest phenotypically active concentration (WPMY1-CANX-COX4 [10])
active: phenotypically active (A549-ACTB-RAB5A [5]) 1 | phenotypically active (A549-CANX-COX4) 1 | phenotypically active (A549-GM130-SQSTM1 [6]) 1 | phenotypically active (A549-TP53BP1-CLTA) 1 | phenotypically active (A549-TUBA1B-RELA [7]) 1 | phenotypically active (HepG2-ACTB-RAB5A [8]) 1 | phenotypically active (HepG2-TP53BP1-CLTA) 1 | phenotypically active (HepG2-TUBA1B-RELA) 1 | phenotypically active (WPMY1-ACTB-RAB5A) 1 | phenotypically active (WPMY1-CANX-COX4 [9]) 1 | phenotypically active (WPMY1-TP53BP1-CLTA) 1 | phenotypically active (WPMY1-TUBA1B-RELA) 1
inactive: phenotypically active (HepG2-CANX-COX4) 0 | phenotypically active (HepG2-GM130-SQSTM1) 0 | phenotypically active (WPMY1-GM130-SQSTM1) 0
